Screening results: PubChem, National Center for Advancing Translational Sciences (NCATS)
An excerpt weighted towards active compounds, which were near 7.5% of everything screened.
ELG1 genotoxic: qHTS screen for small molecules that induce genotoxicity in human embryonic kidney (HEK293T) cells expressing luciferase-tagged ELG1; 1.3% of 330,000 active; HEK293T ELG1-luciferase reporter, luminescence, 16 h; Potency, µM (highest dose often 46 µM), for inactives: at the highest dose activity change, positive = activation, most hits filed as activators; AID 504466, 2011; note: % of control where 0% means no effect; nearly all actives have a fitted effect of over 60% in size
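HEK293T cells expressing luciferase-tagged ELG1 were treated with compound or DMSO for 16 hr at 37°C. Luciferase activity was then read after 30 min with ONE-Glo at room temperature; rising signal flags genetic stress.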
SMN2 splice up: qHTS Assay for Enhancers of SMN2 Splice Variant Expression; HEK293 SMN2-luciferase splicing reporter, luminescence, 30-36 h; Potency, µM (doses to about 46.1 µM), inactives show top-dose activity change, positive = activation, usual class: activators; 2.8% of 210,000 active; AID 1458, 2008; note: % of control where 0% means no effect; nearly all actives have a fitted effect of over 55% in size
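qHTS luciferase splicing reporter: luminescence rises when SMN2 exon 7 is included in transfected HEK293 cells. Compound exposure lasted 30-36 h at 37C, with 4.5 mM final sodium butyrate as control, followed by a ONE-Glo read.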
Rab9 promoter act: qHTS Assay for Rab9 Promoter Activators. Huh7 Rab9 promoter-luciferase reporter, luminescence, 24 h. Potency, µM (highest dose often 9.22 µM), for the others: at the top dose activation, negative = inhibition, actives largely listed as activators. 2.8% of 320,000 active. AID 485297, 2010; note: % of control where 0% means no effect; nearly all actives have a fitted effect of over 60% in size
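Huh7 cells stably carrying a Rab9 promoter-luciferase reporter, 1500 cells per well in OP-MEM I with 10% FBS, treated with compound 24 hours at 37C. Luciferase activity read by luminescence after 10 minutes with Amplite reagent.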
NPC1 prom act: qHTS Assay for NPC1 Promoter Activators; AID 485313, 2010; Huh7 NPC1 promoter luciferase reporter, 24 h; 2.4% of 320,000 active; Potency, µM (titrated, usually from 9.22 µM), for the others: at the highest dose activation, actives largely listed as activators; note: % of control where 0% means no effect; nearly all actives have a fitted effect of over 60% in size
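Luminescence read-out of NPC1 promoter-driven luciferase in stably transfected Huh7 cells; compounds delivered in DMSO and left 24 h at 37C, 5% CO2, qHTS titration format.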
Luc counter: Counterscreen for Luciferase (Kinase-Glo TM) Inhibition; 0.28% of 200,000 active; Potency, µM (top dose mostly 38.3 µM), inactives show at the highest dose activity change, negative = inhibition, hits mostly inhibitors; Luciferin 4-monooxygenase (Photuris pensylvanica), Q27757; Kinase-Glo luciferase, ATP luminescence, 8 min; note: % is set by controls: 0 for no effect and ±100 for the full control effect; nearly all actives have a fitted effect of over 60% in size
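Inhibition of Kinase-Glo luciferase light generation was assessed at 10 uM ATP in pH 7.2 imidazole buffer, with luminescence measured after eight minutes at ambient temperature.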
FLuc counter: qHTS profiling assay for firefly luciferase inhibitor/activator using purifed enzyme and Km concentrations of substrates (counterscreen for miR-21 project); purified FLuc, Km substrates, luminescence inhibition; Potency, µM (titrated, usually from 57.5 µM), inactives show at the top dose activity change, negative = inhibition, hits mostly inhibitors; 6.9% of 360,000 active; AID 588342, 2011; Luciferin 4-monooxygenase (Photinus pyralis), P08659;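 note: plate controls were vehicle for no effect and reference inhibitor for full effect; nearly all actives have a fitted effect of over 55% in size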
Target sequence (P08659 whole entry, looked up): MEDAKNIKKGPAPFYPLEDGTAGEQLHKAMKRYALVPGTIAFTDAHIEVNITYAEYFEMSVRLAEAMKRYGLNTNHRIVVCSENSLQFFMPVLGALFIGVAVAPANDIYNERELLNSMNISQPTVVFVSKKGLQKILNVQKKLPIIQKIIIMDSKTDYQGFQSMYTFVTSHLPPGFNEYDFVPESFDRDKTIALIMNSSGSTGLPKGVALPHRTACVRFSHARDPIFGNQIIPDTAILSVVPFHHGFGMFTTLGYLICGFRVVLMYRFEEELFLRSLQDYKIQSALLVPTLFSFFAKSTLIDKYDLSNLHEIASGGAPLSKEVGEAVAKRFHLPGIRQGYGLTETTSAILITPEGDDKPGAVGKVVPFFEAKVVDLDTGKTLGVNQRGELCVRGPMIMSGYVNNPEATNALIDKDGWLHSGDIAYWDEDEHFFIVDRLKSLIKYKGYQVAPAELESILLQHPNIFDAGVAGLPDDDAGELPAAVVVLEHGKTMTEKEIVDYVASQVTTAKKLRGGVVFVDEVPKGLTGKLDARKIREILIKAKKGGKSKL
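Biochemical qHTS of compounds, final roughly 60 µM downward over six points, against 10 nM purified firefly luciferase using Km concentrations of substrates (10 uM D-luciferin, 10 uM ATP) in Tris acetate pH 7.5 buffer; luminescence output.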
The depositor's hits bear a star; [ ] = another dose, or the depositor's remark. Calls come from the whole dose curve; as a rule, active = well fitted curve in the direction sought with a large enough effect; inconclusive = small, poorly fitted or top-dose-only effect, or another doubt; inactive = no such curve, though single readings can be large; an effect the other way counts as inactive or inconclusive. Potency is the fitted concentration of half-maximal effect.

Screening CC(=O)Nc1cc(C)nn1-c1nc2ccccc2s1 returned ELG1 genotoxic inconclusive, SMN2 splice up 126%, Rab9 promoter act 26%, NPC1 prom act -2%, Luc counter -6% and FLuc counter inconclusive.
Screening Cc1ccccc1/C(N)=N/OC(=O)c1cccs1 returned ELG1 genotoxic inconclusive, SMN2 splice up -3%[1.84 µM], Rab9 promoter act 18%, NPC1 prom act -1%, Luc counter inconclusive and FLuc counter 6.7µM*.
For Cc1ccc(Nc2nc(C3CC3)cs2)cc1 the results were ELG1 genotoxic 8.2µM*, SMN2 splice up 4µM*, Rab9 promoter act 3.5µM*, NPC1 prom act 4µM*, Luc counter -3% and FLuc counter 3.8µM*.
For O=C(NCCOc1ccccc1F)c1ccc2c(=O)n3c(nc2c1)CCC3 the results were ELG1 genotoxic inconclusive, Rab9 promoter act 2.2µM*, NPC1 prom act 2.8µM* and FLuc counter 6µM*.
CCC(C)c1ccc(Nc2ncccc2C#N)cc1 (stereo unspecified) was read as ELG1 genotoxic inconclusive, SMN2 splice up inconclusive, Rab9 promoter act inconclusive, NPC1 prom act inconclusive, Luc counter -6% and FLuc counter 21µM*.
Cc1nn2c(=O)cc(COC(=O)COc3ccccc3C)nc2s1 was read as FLuc counter 3%.
Screening Cc1cc(C)cc(C(=O)N(Cc2ccco2)c2c(N)n(Cc3ccccc3)c(=O)[nH]c2=O)c1 returned ELG1 genotoxic 0%, Rab9 promoter act -2% and NPC1 prom act -1%.
Screening COc1ccc(NC(=O)c2csc3c2CCCCC3)c(OC)c1 returned ELG1 genotoxic -3%, SMN2 splice up 9%, Rab9 promoter act 5%, NPC1 prom act 0%, Luc counter 3% and FLuc counter inconclusive.
Screening O=C(Nc1cccc(F)c1)Nc1ccc2c(c1)OCO2 returned ELG1 genotoxic inconclusive, Rab9 promoter act 2.8µM*, NPC1 prom act 2.2µM* and FLuc counter 7.6µM*.
Screening Cc1ccc(NC(=O)c2cccc(S(=O)(=O)N3CCN(c4ccccc4)CC3)c2)nc1 returned ELG1 genotoxic 15µM*, Rab9 promoter act -16%, NPC1 prom act -6% and FLuc counter 2%.
For C/C(=C\C(=O)c1ccc(C)o1)Nc1ccc(C(=O)O)cc1C the results were ELG1 genotoxic 11%, SMN2 splice up 30%, Rab9 promoter act -4%, NPC1 prom act 1%, Luc counter 3% and FLuc counter 9.5µM*.
`COc1ccc(C(=O)Nc2ccc(N3CCOCC3)cc2)cc1OC` gave ELG1 genotoxic 16%, SMN2 splice up 9%, Rab9 promoter act 10%, NPC1 prom act 23%, Luc counter inconclusive and FLuc counter 24µM*.
`O=C(Nc1nc(-c2nc3ccccc3s2)cs1)C1CC1` gave ELG1 genotoxic 2.6µM*, SMN2 splice up 7.1µM*, Rab9 promoter act 0.71µM*, NPC1 prom act 1.4µM*, Luc counter -3% and FLuc counter 3µM*.
Screening COc1ccc(Oc2ncc3nc(-c4ccc(Cl)cc4)c(=O)n(C)c3n2)cc1 returned SMN2 splice up 2% and Luc counter -1%.
For CCCCCc1cc(=O)oc2c(C(CCN(CC)CC)c3ccc(N(C)C)cc3)c(OC)cc(OC)c12 (stereo unspecified) the results were ELG1 genotoxic -2%, Rab9 promoter act -2%, NPC1 prom act -7% and FLuc counter -2%.
Nn1c(SCc2ccccc2)nnc1-c1ccco1 was read as ELG1 genotoxic inconclusive, SMN2 splice up 27%, Rab9 promoter act -5%, NPC1 prom act 0%, Luc counter -2% and FLuc counter -13%.
COc1ccc(/C=C/C2=C[C@]3(C)C[C@]2(C)[C@H](c2ccc(OC)cc2)CC3=O)cc1 was read as SMN2 splice up 9% and Luc counter -6%.
